Data taken from PubChem BioAssay (EPA / NIEHS).
Where “and” joins values, the source holds several entries; their conditions need not be identical. Equal values may be shown once. Records with an inconclusive call do not appear. Where a structure was tested more than once in an assay, its records may differ in their call. Calls of active or inactive are those of the source. The calls were made as follows, unless noted: active = hit-call score of the fitted dose curve at least 0.9, where 1 is the maximum; inactive = score below 0.9.

Tests used:
[1] = CCTE_Simmons_MITO_basal_resp_rate: CCTE's HepG2 Seahorse XF Respirometric Screening Assay at Basal Respiratory State, Simmons Lab (AID 2284001); settings: actives raise or lower the signal
Summary of the method: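 HepG2 cells were given test chemicals at 7 concentrations, 125 nM to 100 uM final, and oxygen consumption rate was read every 6 min (3 min mix, 3 min measure) over 72 min. Basal-phase OCR was fitted bidirectionally against DMSO.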

[2] = CCTE_Simmons_MITO_max_resp_rate: CCTE's HepG2 Seahorse XF Respirometric Screening Assay at Maximal Respiratory State [uncoupled], Simmons Lab (AID 2284002); settings: actives raise or lower the signal
Summary of the method: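 Maximal (FCCP-uncoupled) respiration rate in HepG2, from Seahorse kinetic OCR over 72 min at 6 min cycles. Compounds at 125 nM–100 uM final, 7 points, three biological replicates; both directions fit relative to DMSO.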

[3] = CCTE_Simmons_MITO_inhib_resp_rate: CCTE's HepG2 Seahorse XF Respirometric Screening Assay at Inhibited Respiratory State [full ETC block], Simmons Lab (AID 2284006); settings: actives raise or lower the signal
Summary of the method: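 Inhibited respiration was taken as HepG2 oxygen consumption after rotenone/antimycin A, which followed test-compound and FCCP injections. Chemicals were tested at seven final concentrations from 125 nM to 100 uM. Activity was fitted bidirectionally relative to DMSO.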

[4] = CCTE_Harrill_HTTr_Viability_MCF7: CCTE's 6-hour Cell Viability Assessment for the High-Throughput Transcriptomics (HTTr) Platform, in MCF-7 cells cultured in DMEM + 10% fetal bovine serum, Harrill Lab (AID 2284010)
Summary of the method: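 Viability measured through PI dye exclusion by high-content imaging at 6 h post-dosing.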

[5] = CCTE_Harrill_HTTr_Apoptosis_MCF7: CCTE's 6-hour Apoptosis Assessment for the High-Throughput Transcriptomics (HTTr) Platform, in MCF-7 cells cultured in DMEM + 10% fetal bovine serum, Harrill Lab (AID 2284011)
Summary of the method: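 High-content imaging of CellEvent Caspase 3/7 Green signal follows a six-hour exposure, with eight concentrations per chemical. MCF-7 cells grown in DMEM plus 10% fetal bovine serum; activity fitted in both directions against DMSO.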

[6] = CCTE_Shafer_MEA_acute_spike_number: CCTE's Neural Acute Assay for Total Number of Spikes, Shafer Lab (AID 2284008);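 as to AC50: curve fitted for decrease in spike count so AC50 reflects inhibitors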
Summary of the method: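 Total spike count from 40 min recordings before and during compound exposure (0.03-40 uM), given as per-well percent change. Cortical cultures from rat, DIV 13 or 15, 37 C; adaptive detection threshold 8x rms noise.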

[7] = CCTE_Shafer_MEA_acute_firing_rate_mean: CCTE's Neural Acute Assay for Mean Firing Rate, Shafer Lab (AID 2284009);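 also: analyzed for loss of signal so actives lower firing rate relative to DMSO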
Summary of the method: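 Read-out: well-mean spike rate (spikes/recording length/electrodes), % change from 40 min pre-dose baseline to 40 min with compound. Rat cortical cultures, DIV 13 or 15, 37 C; 0.03-40 uM; DMSO as negative control.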

[8] = CCTE_Shafer_MEA_acute_burst_number: CCTE's Neural Acute Assay for Single-Electrode Bursts, Shafer Lab (AID 2284013)
Summary of the method: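 Rat cortical cultures, DIV 13/15; 40 min baseline, then 40 min with compound 0.03-40 uM, 37 C. Spikes: 300-5000 Hz band-pass, threshold 8x rms noise. Readout = % change in single-electrode bursts vs baseline, loss-of-signal fit.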

[9] = CCTE_Shafer_MEA_acute_burst_duration_mean: CCTE's Neural Acute Assay for Mean Burst Duration, Shafer Lab (AID 2284014);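 also: hits are decreases in mean burst duration relative to DMSO controls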
Summary of the method: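 Primary rat cortical neurons on 16-electrode MEA wells, treated on DIV 13 or 15 with compound (0.03-40 uM; ≥3 wells each). 40-min baseline and 40-min exposure recordings at 37 C; percent change in mean burst duration per well versus DMSO.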

[10] = CCTE_Shafer_MEA_acute_per_burst_spike_number_mean: CCTE's Neural Acute Assay for Average Number of Spikes Per Burst, Shafer Lab (AID 2284015);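 also: hits are decreases in mean spikes per burst versus baseline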
Summary of the method: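 Rat primary cortical neurons on 48-well MEAs (DIV 13 or 15) were treated with 0.03-40 uM compound at 37 C. Mean spikes per burst over 40 min were recorded before and after exposure and expressed as percent change from baseline, relative to DMSO.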

[11] = system: DIO1 (gene 1733); assay: CCTE_GLTED_hDIO1: CCTE's human Deiodinase 1 (DIO1) Inhibition Assay, Great Lakes Toxicology and Ecology Division (GLTED) Lab (AID 2283987; active = hit-call score of the fitted dose curve at least 0.9, where 1 is the maximum;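 also: isolated human DIO1 enzyme in a cell-free setup rather than cells; enzyme activity read as free iodide liberated from substrate via Sandell-Kolthoff colorimetry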)
Summary of the method: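 Inhibition read as reduced iodide release: after 3 h of human DIO1 with chemical, free iodide is quantified colorimetrically (Sandell-Kolthoff cerium/arsenic reaction). Triplicate plates, DMSO baseline.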

[12] = target: Nucleoli Translocation, AR (gene 367) (UniProt P10275); assay: UPITT_HCI_U2OS_AR_TIF2_Nucleoli_Antagonist: University of Pittsburgh U2OS Androgen Receptor-Transcriptional Intermediary Factor 2 (AR-TIF2) Antagonism High Content Imaging Assay for Nucleoli Translocation (AID 2283997; active = hit-call score of the fitted dose curve at least 0.9, where 1 is the maximum)
Summary of the method: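 U2OS cells expressing RFP-tagged human AR and GFP-tagged TIF2 were imaged by high-content fluorescence microscopy for red AR signal in the nucleolar region. Compounds were screened at 20 uM final (0.2% DMSO), with activity fitted relative to DHT as baseline.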

[13] = target: Nucleoli Translocation, AR (gene 367) (UniProt P10275); assay: UPITT_HCI_U2OS_AR_TIF2_Nucleoli_Agonist: University of Pittsburgh U2OS Androgen Receptor-Transcriptional Intermediary Factor 2 (AR-TIF2) Agonism High Content Imaging Assay for Nucleoli Translocation (AID 2283998; active = hit-call score of the fitted dose curve at least 0.9, where 1 is the maximum)
Summary of the method: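 Nucleolar translocation of AR-RFP, with TIF2-GFP coexpressed in human osteosarcoma U2OS, imaged by high-content fluorescence. Compounds tested singly at 20 uM final, confirmed in triplicate, then titrated 0.195–50 uM final; gain-of-signal relative to DMSO.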

[14] = target: Ratio of Nucleoli Translocation and Cytoplasm, AR (gene 367) (UniProt P10275); assay: UPITT_HCI_U2OS_AR_TIF2_Nucleoli_Cytoplasm_Ratio_Antagonist: University of Pittsburgh U2OS Androgen Receptor-Transcriptional Intermediary Factor 2 (AR-TIF2) Antagonism High Content Imaging Assay for Ratio of Nucleoli Translocation and Cytoplasm (AID 2283999; active = hit-call score of the fitted dose curve at least 0.9, where 1 is the maximum;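 also: antagonists lower the DHT-driven ratio of nucleolar to cytoplasmic red signal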)
Summary of the method: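 High-content imaging quantifies the red nucleolar:cytoplasmic fluorescence ratio in U2OS cells with AR-RFP and TIF2-GFP. Final concentrations are 20 uM (screen) or 0.195–50 uM (dose response), analysed against DHT as baseline.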

[15] = target: Ratio of Nucleoli Translocation and Cytoplasm, AR (gene 367) (UniProt P10275); assay: UPITT_HCI_U2OS_AR_TIF2_Nucleoli_Cytoplasm_Ratio_Agonist: University of Pittsburgh U2OS Androgen Receptor-Transcriptional Intermediary Factor 2 (AR-TIF2) Agonism High Content Imaging Assay for Ratio of Nucleoli Translocation and Cytoplasm (AID 2284000; active = hit-call score of the fitted dose curve at least 0.9, where 1 is the maximum;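 also: hits raise the red nucleolar to cytoplasm ratio above vehicle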)
Summary of the method: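 U2OS cells expressing RFP-tagged human AR and GFP-tagged TIF2 were imaged by high-content fluorescence microscopy. The endpoint is the ratio of nucleolar to cytoplasmic red fluorescence, fitted for gain of signal relative to DMSO. Concentration-response spanned 0.195 to 50 uM final (0.5% DMSO).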

[16] = CCTE_Harrill_HTTr_CellCount_MCF7: CCTE's Cell Proliferation Assessment for the High-Throughput Transcriptomics (HTTr) Platform, Harrill Lab (AID 2284012; active = hit-call score of the fitted dose curve at least 0.9, where 1 is the maximum;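 also: count of Hoechst-stained nuclei per well by high-content imaging in MCF-7 cells; cells exposed to compound for six hours; intended direction is loss of nuclei count meaning fewer cells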)
Summary of the method: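 Nuclei counting (Hoechst, high content imaging) in MCF-7 after a 6 h treatment at eight concentrations. Activity fitted bidirectionally, DMSO as negative control.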

Measured: AC50

Chain of Nucleoli Translocation, AR (gene 367) (P10275 whole entry, looked up): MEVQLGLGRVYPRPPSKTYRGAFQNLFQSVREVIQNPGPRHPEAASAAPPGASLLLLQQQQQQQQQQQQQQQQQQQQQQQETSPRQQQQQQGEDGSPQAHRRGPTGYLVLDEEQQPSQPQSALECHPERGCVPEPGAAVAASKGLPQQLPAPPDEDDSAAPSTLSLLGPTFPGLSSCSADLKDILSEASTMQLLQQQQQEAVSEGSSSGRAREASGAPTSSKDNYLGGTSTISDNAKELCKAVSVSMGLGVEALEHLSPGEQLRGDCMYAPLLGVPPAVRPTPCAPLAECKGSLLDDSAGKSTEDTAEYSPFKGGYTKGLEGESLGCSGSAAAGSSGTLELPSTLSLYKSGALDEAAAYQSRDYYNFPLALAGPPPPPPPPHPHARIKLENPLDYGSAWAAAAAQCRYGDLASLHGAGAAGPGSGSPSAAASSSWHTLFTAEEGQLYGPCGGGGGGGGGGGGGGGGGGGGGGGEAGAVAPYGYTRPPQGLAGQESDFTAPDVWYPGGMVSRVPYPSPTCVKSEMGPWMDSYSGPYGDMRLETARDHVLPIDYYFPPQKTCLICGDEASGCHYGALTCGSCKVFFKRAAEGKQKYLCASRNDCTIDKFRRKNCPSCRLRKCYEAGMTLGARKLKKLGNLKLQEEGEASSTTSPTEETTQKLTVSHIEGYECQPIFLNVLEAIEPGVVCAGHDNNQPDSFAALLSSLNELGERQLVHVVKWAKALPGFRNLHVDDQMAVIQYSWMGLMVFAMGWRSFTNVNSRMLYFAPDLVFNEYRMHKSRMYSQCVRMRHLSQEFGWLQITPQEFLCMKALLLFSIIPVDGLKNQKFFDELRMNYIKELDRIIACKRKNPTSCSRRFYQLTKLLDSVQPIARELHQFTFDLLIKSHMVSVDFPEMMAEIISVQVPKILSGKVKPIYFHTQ
Chain of Ratio of Nucleoli Translocation and Cytoplasm, AR (gene 367) (P10275 whole entry, looked up): as above

N#Cc1ccc(N(CC(N)=O)CC(F)(F)F)cc1C(F)(F)F
inactive: [1] | [2] | [3] | [4] | [5]

COc1ccc(O)c(C(C)(C)C)c1
active: [1] 44 µM | [6] 3.04 µM and 633 nM | [7] 3.03 µM and 679 nM | [9] 4.04 µM | [10] 15 µM and 185 nM
inactive: [2] | [3] | [6] | [7] | [4] | [5] | [8] | [9] | [10]

C[C@]12CCC(=O)C=C1CC[C@@H]1[C@@H]2CC[C@]2(C)C(=O)CC[C@@H]12
inactive: [2] | [3]
active: [1] 38 µM

NS(=O)(=O)C(F)(F)C(F)(F)C(F)(F)C(F)(F)C(F)(F)C(F)(F)C(F)(F)C(F)(F)F
active: [11] 26.8 µM | [12] 82.7 µM | [13] 30.9 µM | [15] 32 µM | [1] 34.9 µM
inactive: [14] | [2] | [3] | [4] | [5]

CCSC(=O)N(CC)C1CCCCC1
active: [1] 50 µM | [6] 20 µM | [7] 20 µM | [10] 20000 nM
inactive: [2] | [3] | [4] | [5] | [16] | [8] | [9]

CCCN(CCC)N=O
inactive: [6] | [7] | [4] | [5] | [16] | [8] | [9] | [10]

CCC(C)c1cc([N+](=O)[O-])cc([N+](=O)[O-])c1O (configuration not stated)
inactive: [3] | [6] | [7] | [4] | [5] | [8] | [9] | [10]
active: [1] 0.329 µM | [2] 16 µM

Cc1ccc(O)c(C)c1
inactive: [4] | [5] | [16]

Nc1ccc(-c2ccc(N)cc2)cc1
inactive: [6] | [7] | [8] | [9] | [10]

Cc1cc2c3c(c1)C(c1ccccc1)=N[C@@H](NC(=O)c1ccncc1)C(=O)N3CC2
inactive: [4] | [5] | [16]

Nn1cnnc1
inactive: [4] | [5] | [16]

CCOP(=S)(OCC)SCSC(C)(C)C
inactive: [4] | [5] | [16]

CCCCCCOC(=O)c1ccccc1C(=O)OCCCCCC
inactive: [4] | [5] | [16]

O=C(O)C(F)(F)C(F)(F)C(F)(F)C(F)(F)C(F)(F)F
inactive: [6] | [7] | [4] | [5] | [16] | [8] | [9] | [10]

Clc1ccc(C(c2ccccc2Cl)C(Cl)(Cl)Cl)cc1 (configuration not stated)
inactive: [4] | [5] | [16]

O=NN(c1ccccc1)c1ccccc1
inactive: [4] | [5]

CCOCCOC(C)=O
inactive: [4] | [5] | [16]

CN(C)c1nc(=O)n(C2CCCCC2)c(=O)n1C
inactive: [4] | [5]

C1CC2OC2CC1C1CO1 (configuration not stated)
inactive: [4] | [5]

CCC(C)(CC)c1cc(NC(=O)c2c(OC)cccc2OC)on1
inactive: [6] | [7] | [4] | [5] | [16] | [8] | [9] | [10]

O=C(NC(=O)c1cc(F)c(F)cc1Cl)Nc1cc(F)ccc1N1CCC(C(=O)O)CC1
inactive: [4] | [5]

ClC1=C(Cl)[C@]2(Cl)[C@@H]3[C@@H](Cl)[C@H]4O[C@H]4[C@@H]3C1(Cl)C2(Cl)Cl
active: [6] 0.106 µM | [7] 0.107 µM | [8] 0.054 µM
inactive: [4] | [5] | [16] | [9] | [10]

Sc1ccccc1
inactive: [4] | [5] | [16]

C=CC(N)=O
inactive: [6] | [7] | [4] | [5] | [16] | [8] | [9] | [10]

O=S(=O)(O)C(F)(F)C(F)(F)C(F)(F)C(F)(F)F
inactive: [4] | [5] | [16]

Clc1ccc(C(Cl)(Cl)Cl)cc1
inactive: [6] | [7] | [4] | [5] | [16] | [8] | [9] | [10]

CN(C)CCO
inactive: [6] | [7] | [4] | [5] | [8] | [9] | [10]

Cc1cccc(C)c1N
inactive: [4] | [5] | [16]

O=S(=O)(O)C(F)(F)C(F)(F)C(F)(F)C(F)(F)C(F)(F)C(F)(F)F
inactive: [4] | [5] | [16]

ClC(Cl)=C(c1ccc(Cl)cc1)c1ccc(Cl)cc1
inactive: [6] | [7] | [4] | [5] | [16] | [8] | [9] | [10]

Cc1ccccc1O
inactive: [4] | [5] | [16]

Oc1ccc(Cl)cc1Cl
inactive: [4] | [5]

ClC1=C(Cl)[C@]2(Cl)[C@@H]3[C@@H]4C[C@@H]([C@H]5O[C@@H]45)[C@@H]3[C@@]1(Cl)C2(Cl)Cl
active: [6] 0.476 µM | [7] 0.489 µM | [8] 0.508 µM | [10] 126 nM
inactive: [4] | [5] | [9]

CC(C)C(=O)OCC(C)(C)C(OC(=O)C(C)C)C(C)C (configuration not stated)
inactive: [6] | [7] | [8] | [9] | [10]

Clc1ccc(Cl)cc1
inactive: [4] | [5]

Cc1cccc([N+](=O)[O-])c1
inactive: [4] | [5]

Cc1cc(O)ccc1Cl
inactive: [4] | [5] | [16]

Cc1cc(-c2ccc(N)c(C)c2)ccc1N
inactive: [4] | [5] | [16]

ClC1=C(Cl)[C@]2(Cl)[C@@H]3[C@H]4C[C@H]([C@@H]5O[C@H]45)[C@@H]3[C@@]1(Cl)C2(Cl)Cl
inactive: [4] | [5] | [16] | [8]
active: [6] 1.38 µM | [7] 1.4 µM | [9] 1.05 µM | [10] 494 nM
